# High-throughput results (PubChem)
# GDH-TPI counter-1: GDH-TPI coupling enzyme inhibitors, primary screen, artefact control for M. tuberculosis FBA inhibitor project, biochemical, absorbance, full deck; GDH-TPI coupled enzyme counterscreen, NADH absorbance; inhibition, % at 4.8 µM; hit rate 1.2% among 360,000; in the data active means inhibition above about 30%;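 further: 0% = DMSO wells and 100% = wells lacking the enzyme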
# Mtb betalactam: beta-lactam sensitization of Mtb H37Rv, H37Rv. inhibition, % at 25 µM. hit rate 0.27% among 330,000. M. tuberculosis H37Rv growth with meropenem, percent inhibition; call rule not given here;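 further: growth measured after seven days incubation then overnight dye step; 0% = bacteria only wells and 100% = bacteria with antibiotic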
# RecA splice inh: Mtb RecA intein splicing inhibitors, primary screen, biochemical, fluorescence, HTS | Protein RecA (Mycobacterium tuberculosis (strain ATCC 25618 / H37Rv)), P9WHJ3 | inhibition, % (concentration not given with the values) | hit rate 0.75% among 290,000 | AID 2221, 2009 | cell-free RecA intein splicing; in the data active means inhibition above about 30%;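 further: 0% = vehicle wells and 100% = reference inhibitor control wells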
# Target sequence (P9WHJ3 whole entry, looked up, canonical isoform): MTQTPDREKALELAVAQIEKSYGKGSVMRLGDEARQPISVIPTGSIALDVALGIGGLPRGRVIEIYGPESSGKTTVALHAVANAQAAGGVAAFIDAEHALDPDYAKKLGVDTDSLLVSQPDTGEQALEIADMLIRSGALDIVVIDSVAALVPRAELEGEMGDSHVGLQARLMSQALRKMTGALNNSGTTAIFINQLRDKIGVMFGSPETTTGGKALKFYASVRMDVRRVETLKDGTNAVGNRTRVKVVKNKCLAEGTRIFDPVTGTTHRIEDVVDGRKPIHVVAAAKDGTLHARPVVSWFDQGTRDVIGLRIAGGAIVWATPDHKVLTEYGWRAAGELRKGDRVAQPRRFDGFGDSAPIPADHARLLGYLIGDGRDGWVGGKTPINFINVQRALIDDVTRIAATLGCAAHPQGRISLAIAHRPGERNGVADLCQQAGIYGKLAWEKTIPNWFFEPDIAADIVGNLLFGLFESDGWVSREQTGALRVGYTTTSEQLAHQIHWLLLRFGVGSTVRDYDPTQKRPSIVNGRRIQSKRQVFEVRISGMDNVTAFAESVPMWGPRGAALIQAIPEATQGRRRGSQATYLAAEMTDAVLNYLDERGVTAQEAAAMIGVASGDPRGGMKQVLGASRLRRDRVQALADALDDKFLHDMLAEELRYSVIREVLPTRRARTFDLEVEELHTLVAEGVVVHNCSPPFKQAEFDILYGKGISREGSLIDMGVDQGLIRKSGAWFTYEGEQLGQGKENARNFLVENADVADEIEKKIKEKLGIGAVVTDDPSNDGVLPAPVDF
# Mtb UGM inh: M. tuberculosis UGM enzyme inhibitors, primary screen, biochemical, fluorescence polarization, single point; UDP-galactopyranose mutase (Mycobacterium tuberculosis (strain ATCC 25618 / H37Rv)), …; purified UGM, fluorescence polarization probe displacement; inhibition, % at 10 µM; hit rate 0.06% among 320,000; AID 504406, 2011; in the data active means inhibition above about 10%, passing the limit was not always enough
# FBA Mtb inh: Mtb FBA enzyme inhibitors, primary screen, biochemical, fluorescence, strain H37Rv; AID 588726, 2011; inhibition, % at 1 µM; Fructose-bisphosphate aldolase (Mycobacterium tuberculosis (strain ATCC 25618 / H37Rv)), …; hit rate 2.3% among 360,000; purified M. tuberculosis FBA, fluorescence read-out;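 further: 0% = vehicle and 100% = reference inhibitor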
# Rv3671c protease: Rv3671c serine protease inhibitors, primary screen, biochemical, fluorescence polarization, M. tuberculosis H37Rv; AID 2606, 2010; P9WHR9; inhibition, % at 5.96 µM; hit rate 0.048% among 320,000; in the data active means inhibition above about 38%;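 further: extracellular domain of Rv3671c used as enzyme; 0% = enzyme with DMSO and 100% = no enzyme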
# Mtb FBA inh conf: M. tuberculosis aldolase blockers, biochemical, fluorescence, strain H37Rv, confirmation | shares compounds with FBA Mtb inh | AID 651616, 2012 | purified M. tuberculosis FBA, fluorescence read-out | hit rate 78% among 5,600 | inhibition, % at 1 µM;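 further: 0% = vehicle wells and 100% = reference inhibitor wells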
# GDH-TPI counter-2: GDH-TPI coupling enzyme inhibitors, artefact control for M. tuberculosis FBA inhibitor project, biochemical, fluorescence, high throughput | hit rate 81% among 5,600 | shares compounds with FBA Mtb inh | GDH-TPI coupled enzyme counterscreen | inhibition, % at 1 µM; in the data active means inhibition above about 10%
# * marks the source's active call; other numbers are inactive results; x = no result given; + = active, no number. Compounds with a hit are over-represented: about 4% of the library has one in this group of screens. Unless noted, no stated cut-off is given here; in the data, active means inhibition above about 27%; inactive means the rest.
SMILES,GDH-TPI counter-1,Mtb betalactam,RecA splice inh,Mtb UGM inh,FBA Mtb inh,Rv3671c protease,Mtb FBA inh conf,GDH-TPI counter-2
O=C(/C=C/c1ccccc1)NNC(=O)c1cccs1,8.0,1.2,-7.0,2.4,-0.4,3.2,x,x
COc1ccc(C2Nc3ccccc3C(=O)N2NC(C)=O)c(OC)c1 (stereo not given),11.0,1.7,-0.1,-1.4,40.8*,3.9,72.2*,49.9*
Clc1ccc(SCc2cn3ccccc3n2)cc1,0.0,0.3,3.2,-1.7,60.9*,-2.0,+,+
Cc1ccc2nc(-c3ccncc3)cc(-c3ccccc3)c2c1,10.7,98.4,5.2,-1.7,7.0,-5.3,x,x
CN(C)/C=N/c1nc2ncc(-c3ccc(Cl)cc3)c(/N=C/N(C)C)n2n1,17.7,4.2,x,-1.4,-0.1,-4.5,x,x
CC(=O)c1ccc(-c2ccc(C(=O)N(C)Cc3nc4ccccc4c(=O)[nH]3)o2)cc1,16.9,3.2,x,-1.8,88.7*,-7.4,4.4,-4.4
CC(=O)N1CCN(c2cc3c(cc2F)c(=O)c(C(=O)O)cn3C2CC2)CC1,0.6,100.0,1.0,-0.7,30.2*,0.3,186.8*,139.6*
CCOc1c2ccc(C(=O)NCc3cc(C(F)(F)F)cc(C(F)(F)F)c3)cc2nn1C,9.4,54.2,-32.6,-0.8,57.3*,0.8,60.4*,43.9*
c1ccc(CN2CN=C(Nc3nc4ccccc4s3)NC2)cc1,12.1,2.6,0.4,1.4,-0.7,3.9,x,x
COc1cc(/C=N/NC(=S)NCc2ccccc2)ccc1OCC#N,22.3,-5.7,7.8,1.1,2.9,-21.9,x,x
Cc1ccc(-c2nc(C#N)c(N3CCC(C)CC3)o2)cc1,4.1,4.0,-1.5,-0.9,67.1*,0.4,61.1*,58.5*
Cc1ccc(-c2csc3nc[nH]c(=S)c23)cc1,15.0,82.2,2.4,0.4,1.1,13.8,x,x
COc1ccc(/C=N\NC(=O)c2ccc(F)cc2)cc1COc1ccccc1C(N)=O,11.3,-13.9,1.1,5.0,1.9,-19.3,x,x
CC(C)CC(=O)Nc1cccc(-c2nc3ncccc3o2)c1,-3.7,-10.4,-0.3,-1.1,31.6*,-1.7,0.1,-3.2
Cc1ccn2cc(CCNC(=O)COc3ccccc3)nc2c1,-6.5,-1.6,0.7,-0.9,35.3*,1.8,46.1*,30.1*
CC(=O)NC1=C(N(C)C2CCS(=O)(=O)C2)C(=O)c2ccccc2C1=O (stereo not given),2.2,-1.4,26.2,-3.9,0.8,-52.1,x,x
COc1ccccc1NC(=O)Nc1nc(C(N)CC(C)C)cs1 (stereo not given),-9.3,x,x,x,1.7,x,x,x
O=S(=O)(Nc1nc2cc3c(cc2nc1Cl)OCCO3)c1ccccc1,2.9,4.0,-43.2,-1.8,47.9*,-1.7,60.8*,37.4*
CN1CCN(C(=S)c2ccc(-c3cccc([N+](=O)[O-])c3)o2)CC1,14.3,-7.7,x,0.7,-3.3,6.3,x,x
CCOC(=O)Nc1ccc2c(COC(=O)CN(C)S(=O)(=O)c3ccc(C)cc3)cc(=O)oc2c1,12.9,1.2,0.9,1.0,79.2*,-15.9,41.2*,23.0*
O=C(N/N=C/c1cccc(Br)c1)c1ccc(Cn2cc(Br)cn2)o1,6.3,x,1.8,-0.6,-0.4,-27.0,x,x
COc1ccccc1CCC(=O)OCC(=O)Nc1cc(C)nn1-c1ccccc1,10.1,2.9,-3.8,0.9,-1.5,-1.0,x,x
C=CCn1c(=O)n(CCOC)c(=O)c2sc3ccccc3c21,10.6,-5.9,5.5,0.9,37.5*,1.7,154.8*,164.3*
CC(C)c1ccc(NC(=O)C2(C)Cc3c(-c4ccc(N(C)C)cc4)ccnc3O2)cc1 (stereo not given),7.5,x,x,x,21.1,x,x,x
COc1ccc2nc(SCC(=O)O)nc(C)c2c1,3.1,4.6,x,0.2,38.9*,-1.7,101.5*,90.0*
SMILES,GDH-TPI counter-1,Mtb betalactam,RecA splice inh,Mtb UGM inh,FBA Mtb inh,Rv3671c protease,Mtb FBA inh conf,GDH-TPI counter-2
N#Cc1c(-c2ccccc2F)cc(-c2cccnc2)nc1N,11.1,-2.2,2.4,-0.2,110.2*,0.6,-2.8,-4.0
COc1ccc(-c2cc(-c3nc4ccccn4c3NCc3ccccc3)ccc2OC)cc1,-2.5,81.0,x,3.0,36.3*,0.5,166.5*,136.3*
Cc1ccc(S(=O)(=O)NN2C(=O)c3ccccc3NC2(C)C)cc1,4.0,1.0,-5.8,-0.4,36.3*,6.0,+,+
O=C(Cc1c(F)cccc1Cl)OCC(=O)c1ccc[nH]1,-14.0,-0.9,x,-0.6,-1.2,7.2,x,x
CCc1c(C(=O)N/N=C/c2ccco2)nnn1-c1nonc1N,16.2,-0.6,-2.0,-2.0,3.2,-3.6,x,x
O=c1[nH]c2cc3c(cc2cc1CN(CC1CCCO1)S(=O)(=O)c1ccccc1)OCCO3 (stereo not given),20.8,1.2,2.6,-0.2,28.4*,-2.9,-0.9,-5.3
N#Cc1c2ccccc2nc2ccccc12,-2.2,95.0,-1.8,-7.5,27.6*,1.0,181.9*,116.7*
Cc1cccc(-c2nc(C#N)c(N3CCCCC3)o2)c1,4.4,-1.6,-0.7,2.9,37.8*,-12.1,35.5*,32.6*
O=S(=O)(c1ccc(S(=O)(=O)N2CCC(O)CC2)cc1)N1CCCC1,-8.2,2.6,1.4,-0.5,0.8,7.3,x,x
Cc1c(OCC(=O)NCCCN2CCCC2=O)ccc2c3c(c(=O)oc12)CCCC3,20.7,-3.9,-1.3,0.4,29.1*,3.1,+,+
CCCS(=O)(=O)NC(=O)C1(C)CCCN(C(=O)Cc2ccc3ccccc3c2)C1 (stereo not given),3.6,x,x,x,2.5,x,x,x
Cc1c(C)c2ccc(OC(C)C(=O)NCc3ccccn3)cc2oc1=O (stereo not given),11.8,-3.5,-2.6,-1.6,86.6*,-2.0,154.5*,121.2*
CC(=O)c1c(C)[nH]c(C(=O)OCC(=O)N(CC(C)C)C2CCS(=O)(=O)C2)c1C (stereo not given),4.1,x,x,x,0.9,x,x,x
N#Cc1c(NCCCO)nc(-c2ccccc2)c2c1CCCC2,20.6,-5.2,5.0,-0.7,51.5*,-6.9,57.5*,36.3*
CC1(C(=O)Nc2cccnc2)Cc2c(-c3ccc4c(c3)OCO4)ccnc2O1 (stereo not given),7.1,x,x,x,36.7*,x,43.4*,29.9*
CCCCNc1c(-c2ccc(OC)c(SC(C)CC)c2)nc2cc(C)ccn12 (stereo not given),4.0,96.7,x,x,30.7*,13.4,92.9*,91.1*
